Rows were chosen to be rich in hits. Some 21% of all compounds tested hit in one or more screens of this group.
CHX counter: counter-screen for Shiga toxin inhibitors: cycloheximide protein synthesis inhibition. cell reporter, cycloheximide protein synthesis inhibition counterscreen. max response, %. actives 12% (n = 300,000); in the data active means max response mostly above about 13%, no sharp cut-off; inactive means mostly below about 14%; further: read at 38.3 µM for the half of the compounds with a filed dose
Shiga toxin inh: blocks Shiga toxin action in Vero cells. Vero cells, Shiga toxin protein synthesis inhibition reporter. inhibition, % at 38.7 µM. actives 9.2% (n = 290,000); in the data active means inhibition mostly above about 28%, no sharp cut-off; inactive means mostly below about 43%
Sm TGR inh: S. mansoni TGR enzyme inhibition; purified TGR, DTNB reduction, TNB absorbance 405 nm; Potency, µM (highest dose often 114 µM), most hits filed as inhibitors; actives 3% (n = 360,000); further: nearly all actives have a fitted effect of over 60% in size
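First, TGR (20 nM dispensed) and NADPH were mixed with compound. Second, a 15 min room-temperature incubation followed. Third, further NADPH and then DTNB were added to start the reaction. Finally, TNB absorbance was monitored kinetically.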
Pf growth 48h: inhibits P. falciparum growth in the first generation, 48 h; actives 5.9% (n = 310,000); Potency, µM (top dose mostly 28.7 µM), usual class: inhibitors; P. falciparum luciferase growth in erythrocytes, 48 h
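Growth was read as firefly luciferase luminescence after a 48 h, 37 C, 5% CO2 exposure of compounds to reporter-bearing P. falciparum cultures (0.1% parasitemia, 2% hematocrit final) in Albumax-supplemented RPMI 1640.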
Pf growth 96h: P. falciparum growth inhibition at 96 hour, primary screen for plastid delayed-death inhibitors; P. falciparum luciferase reporter growth, 96 h; Potency, µM (doses to about 28.7 µM), most hits filed as inhibitors; actives 6.9% (n = 320,000)
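Readout is luminescence from an integrated firefly luciferase in P. falciparum. Red cells, 2% hematocrit and 0.05% parasitemia final, were cultured with compound through two parasite generations (96 hours) at 37 C, 5% CO2.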
NS1 function inh: blocks influenza NS1 protein function | AID 2326 | actives 0.4% (n = 270,000) | Potency, µM (top dose mostly 46.1 µM); calls by dose curve; further: actives are rising curves; nearly all actives have a fitted effect of over 50% in size
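Compounds were scored for reversing the slow growth caused by influenza A NS1 in S. cerevisiae, measured by optical density at 600 nm. Assay medium contained 2% galactose at pH 6.0; NS1-free yeast of the same strain were the positive control.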
Numbers stand for hits; i = inactive; ? = inconclusive; nt = no result shown; [ ] = another dose, or the depositor's remark. Unless noted, the call rests on the fitted dose curve; in most records, active means well fitted curve in the direction sought with a large enough effect; inconclusive means small, poorly fitted or top-dose-only effect, or another doubt; inactive means no such curve, though single readings can be large; an effect the other way counts as inactive or inconclusive.

SMILES | CHX counter | Shiga toxin inh | Sm TGR inh | Pf growth 48h | Pf growth 96h | NS1 function inh
CC(Sc1nc2ccccc2c(=O)n1C)C(=O)Nc1ccc2c(c1)OCCO2 (stereo unspecified) | nt | nt | i | 0.15µM | 0.17µM | nt
O=C(CSc1ccc(-c2ccc(Cl)cc2)nn1)N1CCCc2ccccc21 | 13 | i | i | i | ? | i
CCOC(=O)c1c(N2C(=O)C3C4C=CC(C4)C3C2=O)sc2c1CCC(C)C2 (stereo unspecified) | i | i | i | i | 13.1µM | i
CCc1[nH]nc(C(=O)N2CCCC(CCC(=O)N3CCN(c4ccccn4)CC3)C2)c1C (stereo unspecified) | 13.5 | i | i | ? | i | i
CCOC(=O)c1c(-c2ccc(OC)cc2)csc1NC(=O)C1CCCO1 (stereo unspecified) | i | i | i | ? | i | i
N#CC1=C(SCC(=O)NC2CCCCC2)NC(=O)CC1c1ccco1 (stereo unspecified) | i | i | i | i | i | i
CCc1nn(C(CC)C(=O)NCC(C)c2ccccc2)c(=O)c2cc3occc3n12 (stereo unspecified) | i | i | i | ? | i | i
COc1cc(N=Nc2cccc(S(N)(=O)=O)c2)c2ccccc2c1N | i | i | 56.2µM | 4.15µM | 2.94µM | i
COc1cc(SC)ccc1C(=O)NCCOc1ccc(F)cc1 | 44.8 | 74.1 | i | i | i | i
O=c1c2sc(-c3ccccc3)cc2nc2n1CCCCC2 | 53.4 | 55.6 | i | i | i | i
Cc1ccc(-c2nc3ccccc3c(=O)n2CCCN2CCOCC2)cc1 | i | 54 | i | i | ? | i
COc1ccc(OCc2cc(C(=O)N3C[C@@H](C)O[C@@H](C)C3)no2)c(Cl)c1 | 40 | 94 | i | i | i | i
Cc1nc2ccc(NC(=O)c3ccc(N4C(=O)CCC4=O)cc3)cc2s1 | i | i | i | i | i | nt
CC1=C(C)C[C@@]23CCCN2C(=O)CCC[C@H]3C1 | i | i | nt | nt | nt | nt
Nc1nc(CSc2nc3ccccc3s2)nc(N2CCCCC2)n1 | i | i | i | ? | i | i
CN(C)/C=C/C(=O)/C=C/c1ccc(Cl)cc1Cl | 34.1 | 102.2 | i | i | i | nt
COc1cc(OC)c(NC(=O)N2CCc3c(sc4c3CCCC4)C2c2ccccc2)cc1Cl (stereo unspecified) | nt | nt | i | nt | nt | nt
O=C(CSCCO)Nc1ccc(C2CCCCC2)cc1 | 48 | 97 | i | i | nt | i
O=C(C1CCC1)N1CCN(Cc2ccccc2)CC1 | i | i | i | i | ? | i
COc1cccc2c1OC1(C)CC2NC(=O)N1c1cccc(C(=O)Nc2ccc3c(c2)OCCO3)c1 (stereo unspecified) | 33 | 93 | i | i | ? | i
O=C(Cn1c(C(F)(F)F)nc2ccccc21)c1ccc(F)cc1 | i | i | i | i | i | i
CCC(=O)c1ccc2c(c1)N(CCCN(C)C)c1ccccc1S2 | nt | nt | nt | ? | ? | i
CCc1cc(=O)oc2c3c(cc(OCC(=O)N[C@H](C(=O)O)[C@H](C)CC)c12)OC(C)(C)CC3 | i | i | i | ? | ? | i
Cc1nn(C(C)(C)C)c(OC(=O)c2ccc3c(c2)OCO3)c1S(=O)(=O)c1ccccc1 | 37 | i | i | i | nt | i
Cc1ccc(S(=O)(=O)NCC2CCC(C(=O)NCc3ccc(F)cc3)CC2)cc1 (stereo unspecified) | nt | nt | i | nt | nt | nt
SMILES | CHX counter | Shiga toxin inh | Sm TGR inh | Pf growth 48h | Pf growth 96h | NS1 function inh
Cc1cc(C(=O)N/N=C/C=C/c2ccccc2)c(C)o1 | i | i | i | i | i | i
Cc1ccc(S(=O)(=O)N2CCC(C(=O)Nc3ccc(S(=O)(=O)N4CCCC4)cc3)CC2)cc1C | nt | nt | i | 12µM | ? | nt
Cc1cc(C)nc(NC(=NCCc2c[nH]c3ccccc23)NC(=O)C(C)(C)C)n1 | i | i | i | 10.4µM | 4.65µM | i
COC(=O)N1CCCc2cc(S(=O)(=O)NCc3ccccc3)ccc21 | nt | nt | i | nt | nt | nt
COc1ccc(-c2sc(NC(C)=O)nc2-c2ccccc2)cc1 | i | i | i | i | i | i
CC(C(=O)Nc1cccc(Br)c1)c1ccc([N+](=O)[O-])cc1 (stereo unspecified) | i | i | i | 10µM | ? | i
CC1CCCN(CCCNC(=O)c2ccc3c(c2)N(Cc2cccc(Cl)c2)C(=O)c2ccccc2S3(=O)=O)C1 (stereo unspecified) | nt | nt | i | nt | nt | nt
CCC(CC)c1nnc(NC(=O)c2c(C)nn(Cc3ccccc3Cl)c2C)s1 | i | i | i | ? | ? | i
Cc1cc(C)n(-c2nc(NCCCN(C)C)c3c4c(sc3n2)CCCC4)n1 | i | i | i | 12µM | i | i
Cc1cccc2c1cnn2C(=O)Nc1ccccc1Br | i | i | i | i | i | i
Cc1cccc(NC(c2ccccc2C)c2ccc3ccc(C)nc3c2O)n1 (stereo unspecified) | nt | nt | 3.5µM | nt | nt | nt
Cc1nc2ccccn2c1/C(O)=C1\C(=O)C(=O)N(CCN2CCOCC2)C1c1cccs1 (stereo unspecified) | i | i | ? | i | i | i
FC(F)C(F)(F)c1cc(-c2ccc(Cl)cc2)n[nH]1 | 31 | 46 | i | i | i | i
O=C(NCc1cccnc1)C(=O)C1C(=O)Nc2ccccc21 (stereo unspecified) | i | i | i | i | i | i
COc1cc(-c2cc(-c3ccc(O)cc3)nc(N)c2C#N)ccc1O | i | i | i | ? | 5.9µM | ?
CCc1ccc(CNC(=O)c2cc(=O)[nH]c3ccc(S(=O)(=O)N4CCCCC4)cc23)cc1 | nt | nt | i | nt | nt | nt
Cc1nn(-c2ccccc2)c(N2CCCC2)c1/C=N/NC(=O)c1ccccc1O | i | i | i | 8.28µM | 13.1µM | i
O=C(CSC(=S)N1CCCC1)NCC(=O)Nc1ccccc1Br | nt | nt | i | ? | i | nt
CCOC(=O)c1ccc(NC(=O)CC2C(=O)N(c3ccc(F)cc3)C(=O)N2Cc2ccc3c(c2)OCO3)cc1 (stereo unspecified) | nt | nt | i | nt | nt | nt
COc1ccc(-c2cc(=O)c3ccccc3o2)cc1 | 19 | 52 | i | i | ? | i
O=C(CCc1nnc(-c2ccsc2)o1)N1CCc2c(Cl)cccc2C1 | 30 | 104 | i | i | i | i
O=C(CCNC(=O)c1ccc(Cl)cc1)Nc1ccccc1N1CCCCC1 | nt | nt | i | ? | ? | nt
COc1ccccc1S(=O)(=O)Cc1ccc(C(=O)NC2CCCCC2)o1 | i | i | 40µM | ? | i | i
N#C/C(=C/c1ccc(N2CCOCC2)o1)C(=O)NC1CCCCC1 | 19 | i | 32µM | ? | i | i
CC(=O)N(CCP(=O)(c1ccccc1)c1ccccc1)Cc1ccco1 | i | i | i | i | 9.28µM | i
SMILES | CHX counter | Shiga toxin inh | Sm TGR inh | Pf growth 48h | Pf growth 96h | NS1 function inh
C/C(=N\Nc1cc(C(F)(F)F)ccc1Cl)c1ccncc1 | i | i | i | ? | ? | i
COc1ccc2cc(-c3ccccc3F)ncc2c1 | nt | nt | i | i | i | nt
COc1cccc(N2CCN(C(=O)CN3CCSc4ccc(S(=O)(=O)N(C)C)cc43)CC2)c1 | nt | nt | i | nt | nt | nt
CCOC(=O)N/N=C/c1cc(C)n(-c2cccc3ccccc23)c1C | i | i | i | 12µM | 9.3µM | i
CCN(C1CCCCC1)S(=O)(=O)c1ccc(-n2cnnn2)c(C)c1 | i | i | i | i | i | i
COc1cc(NC(=O)c2ccccc2)ccc1NC(=O)c1cc2ccccc2o1 | i | i | i | nt | i | i
COc1ccc(-c2ccc(NC(=O)c3ccco3)cc2)nn1 | nt | nt | 50µM | ? | i | nt
COc1cc(-c2nnn(CC(=O)N3CCOCC3)n2)cc(OC)c1OC | i | i | i | i | i | i
COc1ccc(C2=NS(=O)(=O)N(C)C(C(=O)N3CCCCC3)=C2)cc1OC | i | i | i | i | ? | i
O=C(CSC1=NS(=O)(=O)c2cc(F)ccc2N1)Nc1cccc(F)c1 | nt | nt | i | i | i | nt
CCCCn1c(=O)n(CC(=O)Nc2ccc(C)c(Cl)c2)c(=O)c2c1ncn2Cc1ccco1 | i | i | ? | 11.7µM | 4.65µM | i
